From PubChem BioAssay AID651871 (Sanford-Burnham Center for Chemical Genomics, 2012)

Tested on: HL-1
Experiment: protection of cardiomyocytes from stress damage, SAR follow-up, cell-based, panel, H9c2 and HL-1, ATP luminescence, set 2 (AID 651871);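 note: cells exposed to stressor for 2 h before ATP readout; reference of the scale not given here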
Conditions: H9c2/HL-1 cardiomyocytes, 2-deoxyglucose stress, with 2-deoxyglucose, run 14, at 39.5 µM (top of the series)

Structure (SMILES): COc1ccc2c(c1OC)C(=O)N1c3ccccc3C(=O)N(Cc3cccc(Cl)c3Cl)C21 (stereo unspecified)
- activity (protection/inhibition): 31.8%
